Results as given in the supplement of paper PMC7411054.

Columns and labels:
Assay in all cases: phenotypically active (imaging signature differs from DMSO and reproducible) at any of 0.3-9 uM (binary (1 = active, 0 = inactive)); higher = active
Details in all cases: treatment time: 24 h
[1] = tested on: A549-ACTB-RAB5A
Procedure, shortened: (§1)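 After 24 h at 0.3, 1, 3 or 9 µM, with four wells per treatment, fifteen gene-edited A549, HepG2 and WPMY1 reporter lines carrying BFP, GFP and RFP/FusionRed were imaged live. Each well's live-cell features were expressed relative to solvent control wells. Deviation required ≥3 of 4 wells past the 95th percentile of control Euclidean distances, and reproducibility a median replicate Pearson correlation over the 95th percentile of non-replicates. Phenotypic activity rested on both.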

[2] = tested on: A549-CANX-COX4
Procedure, shortened: as §1

[3] = tested on: A549-GM130-SQSTM1
Procedure, shortened: as §1

[4] = tested on: A549-TP53BP1-CLTA
Procedure, shortened: as §1

[5] = tested on: A549-TUBA1B-RELA
Procedure, shortened: as §1

[6] = tested on: HepG2-ACTB-RAB5A
Procedure, shortened: as §1

[7] = tested on: HepG2-CANX-COX4
Procedure, shortened: as §1

[8] = tested on: HepG2-GM130-SQSTM1
Procedure, shortened: as §1

[9] = tested on: HepG2-TP53BP1-CLTA
Procedure, shortened: as §1

[10] = tested on: HepG2-TUBA1B-RELA
Procedure, shortened: as §1

[11] = tested on: WPMY1-ACTB-RAB5A
Procedure, shortened: as §1

[12] = tested on: WPMY1-CANX-COX4
Procedure, shortened: as §1

[13] = tested on: WPMY1-GM130-SQSTM1
Procedure, shortened: as §1

[14] = tested on: WPMY1-TP53BP1-CLTA
Procedure, shortened: as §1

[15] = tested on: WPMY1-TUBA1B-RELA
Procedure, shortened: as §1

Measured: phenotypically active

CN1[C@@H](CC(=O)c2ccccc2)CCC[C@H]1C[C@H](O)c1ccccc1 [Lobeline alpha (-) hydrochoride]
inactive: [1] 0 | [2] 0 | [3] 0 | [4] 0 | [5] 0 | [6] 0 | [7] 0 | [8] 0 | [9] 0 | [10] 0 | [11] 0 | [12] 0 | [13] 0 | [14] 0 | [15] 0

OCCN1C[C@H](O)[C@@H](O)[C@H](O)[C@H]1CO [Miglitol]
inactive: [1] 0 | [2] 0 | [3] 0 | [4] 0 | [5] 0 | [6] 0 | [7] 0 | [8] 0 | [9] 0 | [10] 0 | [11] 0 | [12] 0 | [13] 0 | [14] 0 | [15] 0

COc1ccc([C@@H]2CNC(=O)C2)cc1OC1CCCC1 [(R)-(-)-Rolipram]
inactive: [1] 0 | [2] 0 | [3] 0 | [4] 0 | [5] 0 | [6] 0 | [7] 0 | [8] 0 | [9] 0 | [10] 0 | [11] 0 | [12] 0 | [13] 0 | [14] 0 | [15] 0

Cc1cccc(Nc2ccccc2C(=O)O)c1C [mefenamic-acid]
inactive: [1] 0 | [2] 0 | [3] 0 | [4] 0 | [5] 0 | [6] 0 | [7] 0 | [8] 0 | [9] 0 | [10] 0 | [11] 0 | [12] 0 | [13] 0 | [14] 0 | [15] 0

CC(C)C1=CC2=CCC3[C@](C)(CCC[C@]3(C)C(=O)O)C2CC1 (stereo not given in full) [Abietic Acid]
inactive: [1] 0 | [2] 0 | [3] 0 | [4] 0 | [5] 0 | [6] 0 | [7] 0 | [8] 0 | [9] 0 | [10] 0 | [11] 0 | [12] 0 | [13] 0 | [14] 0 | [15] 0

O=C(/C=C/c1ccc(OCc2ccccc2)cc1)c1c(O)cc(OCc2ccccc2)cc1OCc1ccccc1 [4,2,4'-Tribenzyloxy-6'-hydroxychalcone]
inactive: [1] 0 | [2] 0 | [3] 0 | [4] 0 | [5] 0 | [6] 0 | [7] 0 | [8] 0 | [9] 0 | [10] 0 | [11] 0 | [12] 0 | [13] 0 | [14] 0 | [15] 0

CC(C)NCCCC1(C(N)=O)c2ccccc2-c2ccccc21 [indecainide]
inactive: [1] 0 | [2] 0 | [3] 0 | [4] 0 | [5] 0 | [6] 0 | [7] 0 | [8] 0 | [9] 0 | [10] 0 | [11] 0 | [12] 0 | [13] 0 | [14] 0 | [15] 0

C#C[C@]1(O)CC[C@H]2[C@@H]3CCc4cc(OC)ccc4[C@H]3CC[C@@]21C [mestranol]
inactive: [1] 0 | [2] 0 | [3] 0 | [4] 0 | [5] 0 | [6] 0 | [7] 0 | [8] 0 | [9] 0 | [10] 0 | [11] 0 | [12] 0 | [13] 0 | [14] 0 | [15] 0

O=C1NCCCC1C(=O)NCCc1c[nH]c2ccc(O)cc12 (stereo not given)
inactive: [1] 0 | [2] 0 | [3] 0 | [4] 0 | [5] 0 | [6] 0 | [7] 0 | [8] 0 | [9] 0 | [10] 0 | [11] 0 | [12] 0 | [13] 0 | [14] 0 | [15] 0

O=C(c1ccccc1)c1ccc2n1CCC2C(=O)O (stereo not given) [ketorolac]
inactive: [1] 0 | [2] 0 | [3] 0 | [4] 0 | [5] 0 | [6] 0 | [7] 0 | [8] 0 | [9] 0 | [10] 0 | [11] 0 | [12] 0 | [13] 0 | [14] 0 | [15] 0

NCCCC[C@H](N[C@@H](CCc1ccccc1)C(=O)O)C(=O)N1CCC[C@H]1C(=O)O [lisinopril]
inactive: [1] 0 | [2] 0 | [3] 0 | [4] 0 | [5] 0 | [6] 0 | [7] 0 | [8] 0 | [9] 0 | [10] 0 | [11] 0 | [12] 0 | [13] 0 | [14] 0 | [15] 0

NS(=O)(=O)c1cc2c(cc1Cl)N=CNS2(=O)=O [chlorothiazide]
inactive: [1] 0 | [2] 0 | [3] 0 | [4] 0 | [5] 0 | [6] 0 | [7] 0 | [8] 0 | [9] 0 | [10] 0 | [11] 0 | [12] 0 | [13] 0 | [14] 0 | [15] 0
